# Measured values from ChEMBL document CHEMBL4296182, “CO-ADD screening of NIH NCI Diversity Set V”.
# For part of these data: Measured potencies and affinities stand elsewhere.
# Key:
# [1] = test system: Staphylococcus aureus; assay: Antibacterial activity against Staphylococcus aureus MRSA ATCC 43300 (CO-ADD:GP_020); MIC in CAMBH media using NBS plates, by Resazurin F(560/590); format: functional; details: Concentration 20 uM, ASSAY_TEST Inhibition of Bacterial Growth, detection method Resazurin, Fluorescence (ex560/em590), MEDIA CAMHB, plate type 384well, CORNING #3640, time 18 hr
# [2] = test system: Acinetobacter baumannii; assay: Antibacterial activity against Acinetobacter baumannii ATCC 19606 (CO-ADD:GN_034); MIC in CAMBH media using NBS plates, by Resazurin F(560/590); format: functional; details: Concentration 20 uM, ASSAY_TEST Inhibition of Bacterial Growth, detection method Resazurin, Fluorescence (ex560/em590), MEDIA CAMHB, plate type 384well, CORNING #3640, time 18 hr
# [3] = test system: Escherichia coli; assay: Antibacterial activity against Escherichia coli ATCC 25922 (CO-ADD:GN_001); MIC in CAMBH media using NBS plates, by Resazurin F(560/590); format: functional; details: Concentration 20 uM, ASSAY_TEST Inhibition of Bacterial Growth, detection method Resazurin, Fluorescence (ex560/em590), MEDIA CAMHB, plate type 384well, CORNING #3640, time 18 hr
# [4] = test system: Klebsiella pneumoniae; details: Concentration 20 uM; ASSAY_TEST Inhibition of Bacterial Growth; detection method Absorption (OD600); MEDIA CAMHB; plate type 384well; NBS; CORNING #3640; time 18 hr
# [5] = test system: Candida albicans; details: 20 µM
# [6] = test system: Cryptococcus neoformans; details: Concentration 20 uM; ASSAY_TEST Inhibition of Fungal Growth; detection method Resazurin; Absorption (OD600-OD570); plate type 384well; NBS; CORNING #3640
Compound,Inhibition [1],Inhibition [2],Inhibition [3],Inhibition [4],Inhibition [5],Inhibition [6]
C1CCC(NC2=NCCO2)CC1,-4.28%,-18.87%,9.63%,6.74%,-0.27%,-10.7%
O=C(Nc1nnc(C(F)(F)F)s1)c1c(F)cccc1F,18.6%,12.37%,3.33%,14.22%,14.6%,22.23%
Brc1ccc(-c2csc(Nc3nc(-c4ccc(Br)cc4)cs3)n2)cc1,27.27%,-8.44%,9.62%,1.43%,3.84%,3.42%
Cc1nc([N+](=O)[O-])cn1-c1nc2ccccn2c1[N+](=O)[O-],12.97%,-5.05%,12.78%,11.88%,4.75%,-6.88%
Clc1ccccc1-c1nc2ccccc2[nH]1,11.4%,-8.21%,9.05%,12.13%,4.17%,-6.44%
Nc1nc(N)nc(C2C=CCCC2)n1 (stereo not given),1.35%,-5.4%,16.17%,16.96%,0.09%,-8.05%
COC(=O)C1(C(=O)OC)C2C(=O)C3C(C21)C3(C(=O)OC(C)(C)C)C(=O)OC(C)(C)C (stereo not given),5.34%,-10.49%,12.49%,9.29%,0.63%,-1.86%
Cc1cc(OCCCCOc2ccc(C#N)cc2)ccc1[N+](=O)[O-],20.1%,6.74%,2.94%,7.99%,7.31%,-12.2%
CC(=O)OC1CCC2(C)C(=CCC3C2CCC2(C)C3CC3OC4(CCC(C)CN4)C(C)C32)C1 (stereo not given),-5.01%,-6.15%,18.44%,9.38%,6.33%,14.75%
Clc1ccc2nc3ccccc3cc2c1,16.29%,9.09%,4.02%,9.96%,5.41%,-4.77%
CSc1nnc(-c2cccs2)[nH]1,9.02%,-12.85%,11.01%,0.04%,1.33%,-11.54%
O=c1ccn2c(n1)SC(c1ccccc1)C2 (stereo not given),9.54%,7.52%,0.87%,5.49%,4.6%,-10.89%
CC(C)(C)c1ccc(C(=O)N2CCOC23CCCCC3)cc1,6.69%,7.06%,4.56%,2.74%,2.86%,-8.62%
CCOC(=O)Cc1cc(=O)[nH]n(-c2ccccc2)c1=O,5.46%,4.69%,13.24%,12.15%,4.43%,-10.57%
CCCNC(=O)c1ccccc1C(=O)NC1(C(=O)NCCC)CCCC1,14.23%,6.45%,3.42%,12.55%,-0.46%,-3.84%
COc1cc2oc3cc(C)oc(=O)c3c2cc1OC,14.15%,0.41%,8.42%,14.11%,1.88%,-16.92%
O=S(=O)(Oc1ccc(Cl)cc1)c1cccc2cccnc12,11.37%,-12.19%,8.94%,7.96%,-1.21%,-3.12%
CCOc1ccc(NC(=O)Nc2cc(C(C)C)c(O)cc2C)cc1,12.02%,-0.68%,-2.75%,20.87%,4.16%,-21.1%
Cn1c(=O)c2nc(CNc3ccc(C(=O)O)cc3)[nH]c2n(C)c1=O,-13.67%,2.67%,-18.91%,4.5%,2.41%,17.72%
O=C(c1ccccc1)c1ccc[nH]1,-0.8%,-3.74%,-15.34%,11.78%,2.09%,18.91%
Cc1c(O)cnc2nn(-c3ccccc3)c(=N)n12,11.23%,10.25%,2.75%,9.94%,3.98%,-5.13%
O=S(=O)(c1ccc2c(c1)CCCN2)N1CCC[C@H]2CCCC[C@@H]21,4.63%,-20.33%,3.15%,6.75%,8.6%,-4.42%
O=C(O)/C(=C/c1ccccc1)c1ccccc1,7.86%,-10.93%,11.66%,8.35%,8.14%,-16.02%
CC(=O)Oc1c(C)c(OC(C)=O)c2c(c1C(C)=O)OC1CC(=O)C(C(C)=O)=C(O)C21C (stereo not given),13.8%,-11.04%,18.15%,8.45%,3.77%,-8.61%
O=c1nc(Oc2ccccc2)nc2ncccn12,18.68%,13.4%,27.8%,4.93%,7.13%,-13.98%
